Results filed as inconclusive are left out. A call without a number means that no potency is given here. Calls of active or inactive are those of the source. The call rests on the fitted dose curve; in most records, active means well fitted inhibition curve with a large enough effect; inconclusive means small, poorly fitted or top-dose-only effect; inactive means flat fitted curve, though single readings scatter.
Molecular target: Glutathione peroxidase 1 (Homo sapiens) (UniProt P07203)
Assay: Primary qHTS Assay for Inhibitors of Recombinant Selenoprotein Glutathione Peroxidase 1 (GPX1) (AID 1845191); further: nearly all actives have a fitted effect of over 65% in size
Details: recombinant GPX1, GR-coupled NADPH fluorescence, 15 min; series mostly up to 48.8 µM
Procedure, shortened: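 GR-coupled assay: compounds preincubated 30 min at room temperature with GPX1, then reaction started with CHP; final 10 nM GPX1, 1 mM GSH, 0.5 mM CHP, 0.5 mM NADPH, 100 nM GR, 0.01% BSA, pH 7.5 Tris buffer. NADPH fluorescence (340/450 nm) read at 0 and 15 min.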

Glutathione peroxidase 1 (Homo sapiens), sequence (P07203 whole entry, looked up): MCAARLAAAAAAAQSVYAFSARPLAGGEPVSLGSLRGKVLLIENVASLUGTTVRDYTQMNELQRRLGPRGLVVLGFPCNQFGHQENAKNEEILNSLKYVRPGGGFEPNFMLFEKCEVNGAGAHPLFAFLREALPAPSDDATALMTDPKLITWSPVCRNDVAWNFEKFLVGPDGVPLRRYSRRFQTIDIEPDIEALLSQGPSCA

**Q.** How did the Potency turn out when `CC(=O)SCC(Cc1ccccc1)C(=O)NCC(=O)OCc1ccccc1` (stereo not given) was run?
**A.** inactive

**Q.** With `NC(=O)Nc1sc(-c2ccc(F)cc2)cc1C(N)=O` as the compound, how does the Potency read?
**A.** inactive

**Q.** How did the Potency turn out when `CC(C)c1cnn2c(NCc3ccccc3)cc(NCCCCCCN)nc12` was run?
**A.** inactive

**Q.** For `C=C(C)[C@@H]1CC[C@]2(C)CC[C@]3(C)[C@H](CC[C@@H]4[C@@]5(C)CC[C@H](O)C(C)(C)[C@H]5CC[C@]43C)[C@@H]12`, which Potency is on record?
**A.** inactive

**Q.** `O=C1NC(O)CCN1[C@@H]1O[C@H](CO)[C@H](O)[C@H]1O` (stereo not given in full) was tested. Which Potency did it give?
**A.** inactive

**Q.** For `CC(C)Oc1ccc(C(=O)N[C@H](CNC(=O)CN(C)C)Cc2ccc(-c3cn4cccc([C@H](C)O)c4n3)cc2)cc1Cl`, which Potency is on record?
**A.** inactive

**Q.** `Oc1cc(-c2nc(-c3ccccc3)[nH]c2-c2ccncc2)ccc1Cl` was tested. Which Potency did it give?
**A.** inactive

**Q.** `COc1cc(O)c2c(c1)C1OC1C[C@H](O)[C@H](O)C(=O)C=CC[C@H](C)OC2=O` (stereo not given in full) was tested. Which Potency did it give?
**A.** inactive

**Q.** How did the Potency turn out when `O=S(=O)(O)CCSSCCS(=O)(=O)O` was run?
**A.** inactive

**Q.** For `C[C@](Cc1c[nH]c2ccccc12)(NC(=O)OC1C2CC3CC(C2)CC1C3)C(=O)NC[C@H](NC(=O)CCC(=O)O)c1ccccc1` (stereo not given in full), which Potency is on record?
**A.** inactive

**Q.** How did the Potency turn out when `CC(=O)OC[C@@H]1O[C@@H](n2ccc(=O)[nH]c2=O)[C@H](OC(C)=O)[C@H]1OC(C)=O` was run?
**A.** inactive

**Q.** How did the Potency turn out when `c1cncc(CN2CCC(n3ncc4c(N5CCOCC5)nc(-c5ccc6[nH]ccc6c5)nc43)CC2)c1` was run?
**A.** inactive

**Q.** With `c1coc(CNc2ncnc3nc[nH]c23)c1` as the compound, how does the Potency read?
**A.** inactive

**Q.** With `CCCCCCCN(CC)CCCC(O)c1ccc(NS(C)(=O)=O)cc1` (stereo not given) as the compound, how does the Potency read?
**A.** inactive

**Q.** How did the Potency turn out when `O=C(O)c1ccc(Nc2ncc3c(n2)-c2ccc(Cl)cc2C(c2c(F)cccc2F)=NC3)cc1` was run?
**A.** inactive

From PubChem BioAssay (NCATS)
